# PubChem BioAssay AID493188 (National Center for Advancing Translational Sciences (NCATS), 2011)
# Inconclusive results are not listed. Calls of active or inactive are those of the source. Calls follow the shape of the dose curve; as a rule, active = well fitted inhibition curve with a large enough effect; inconclusive = small, poorly fitted or top-dose-only effect; inactive = flat fitted curve, though single readings scatter.
# Biological target: Galactokinase (Homo sapiens) (UniProt P51570)
# Test: Confirmation Assay for Inhibitors of Human Galactokinase (GALK): SAR round 2
# From the text: NIH Molecular Libraries Probe Production Centers Network [MLPCN] NIH Chemical Genomics Center [NCGC] MLPCN Grant: R03 MH085689-01 Assay Submitter (PI): Kent Lai (University of Utah School of Medicine, 50 N Mario Capecchi Drive, Salt Lake City, UT 84132) NCGC Assay Overview Inherited deficiency of galactose-1-phosphate uridyltransferase (GALT) can result in a potentially lethal disorder called Classic Galactosemia (OMIM 230400). Several lines of evidence indicate that an elevated level of galactose-1-phosphate (gal-1-p), the product of galactokinase (GALK), is a major, if not sole, pathogenic mechanism in patients with classic galactosemia. Therefore, finding inhibitors of GALK is a potential novel therapy for this inherent metabolic disease and is the long term goal of this project. Active compounds observed in the qHTS GALK assay (AID: 1868) were cherry picked and re-screened for validation. […]
# NCGC Assay Protocol Summary: Three uL/well of ATP-buffer solution (35 uM ATP, 20mM HEPES pH8.0, 5 mM MgCl2, 60 mM NaCl, 1 mM DTT, 0.01% BSA final concentration) was dispensed into 1536-well, assay plates (Greiner, solid white medium-binding plates) with Aurora Discovery BioRAPTR Flying Reagent Dispenser (FRD; Beckton-Dickenson). […] Luminescence was detected with the ViewLux plate reader (Perkin Elmer, Waltham, MA) after 2 min incubation using a 1 sec exposure time and 2x binning.
# Galactokinase (Homo sapiens), sequence (P51570 whole entry, looked up): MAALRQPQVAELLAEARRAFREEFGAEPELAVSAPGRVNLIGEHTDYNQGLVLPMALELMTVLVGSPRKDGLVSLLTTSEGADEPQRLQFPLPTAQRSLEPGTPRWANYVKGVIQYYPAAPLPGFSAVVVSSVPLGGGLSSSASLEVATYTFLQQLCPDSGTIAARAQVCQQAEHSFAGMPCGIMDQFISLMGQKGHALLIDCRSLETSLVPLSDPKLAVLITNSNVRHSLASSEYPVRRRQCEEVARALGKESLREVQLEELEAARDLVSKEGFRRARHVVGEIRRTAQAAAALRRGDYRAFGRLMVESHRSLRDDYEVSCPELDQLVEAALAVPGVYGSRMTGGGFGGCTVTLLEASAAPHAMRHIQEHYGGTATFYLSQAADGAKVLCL
structure (smiles),measurement,value
CC(=O)OCOCC(=O)OCO[P+](=O)C(OCOC(C)=O)c1cc([N+](=O)[O-])ccc1Oc1ccc(Br)cc1 (stereo unspecified),outcome,inactive
